Only some compounds are listed: those with a hit (about 4% of all), similar ones and a draw of the others.
KKLEB tox – counter-screen for CF NF-kB inhibitors: cytotoxicity; KKLEB CF airway cells viability, ATPlite luminescence, overnight; active compounds read low; cells stimulated with P. aeruginosa culture filtrate; activity change (cytotoxicity), % at 5 µM; AID 602141; 360,000 compounds, 0.36% hits;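 active means corrected activity change at or below -50% at 5 µM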
Peg3 promoter – Peg3 promoter activity inhibition; HeLa PEG-Prom luciferase reporter, luminescence, overnight; inhibition, % at 20 µM; 360,000 compounds, 1.7% hits;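 active means inhibition of at least 50% at 20 µM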
TWEAK-Fn14 inh – blocks TWEAK-Fn14 interaction in a reporter cell assay; TWEAK-stimulated Fn14 reporter cells, luciferase luminescence, 8 h; inhibition, % at 10 µM; 360,000 compounds, 2% hits; AID 1159606; in the data active means inhibition above about 50%
CF NFkB inh – blocks PAF-induced NF-kB reporter in cystic fibrosis cells; KKLEB NF-kB-GFP reporter, GFP fluorescence overnight; 360,000 compounds, 0.86% hits; inhibition, % at 5 µM;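 active means at least 50% inhibition at 5 µM, scaled per plate between neutral and stimulator controls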;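 further: PAF is a Pseudomonas aeruginosa culture filtrate used as stimulus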
TROY signal inh – TROY signaling inhibition; Q293 LMP1-TROYcd NF-kB luciferase reporter, 4 h; inhibition, % at 10 µM; 360,000 compounds, 0.98% hits; AID 1347056;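 active means compounds whose plate-normalised and pattern-corrected inhibition of the luciferase reporter signal at the single screening dose is 50% or more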
HIF-2a block – HIF-2a inhibition; AID 624352; inhibition, % at 18.8 µM; 786-0 RCC cells HIF-2a reporter, luciferase luminescence, overnight; 360,000 compounds, 0.72% hits;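 active means inhibition of the luminescence signal of 40% or more relative to plate controls, in a single-dose primary screen at 18.75 µM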
Mdm2-MdmX confirm – Mdm2/MdmX (human) interaction inhibition, confirmed. SaOS-2 split-luciferase Mdm2/MdmX complementation, luminescence. 740 compounds, 99% hits. inhibition, % at 8 µM. shares compounds with HIF-2a block;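 active means mean inhibition of the luminescence signal across two replicates at or above 26 percent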
Target sequence (O15151 whole entry, looked up): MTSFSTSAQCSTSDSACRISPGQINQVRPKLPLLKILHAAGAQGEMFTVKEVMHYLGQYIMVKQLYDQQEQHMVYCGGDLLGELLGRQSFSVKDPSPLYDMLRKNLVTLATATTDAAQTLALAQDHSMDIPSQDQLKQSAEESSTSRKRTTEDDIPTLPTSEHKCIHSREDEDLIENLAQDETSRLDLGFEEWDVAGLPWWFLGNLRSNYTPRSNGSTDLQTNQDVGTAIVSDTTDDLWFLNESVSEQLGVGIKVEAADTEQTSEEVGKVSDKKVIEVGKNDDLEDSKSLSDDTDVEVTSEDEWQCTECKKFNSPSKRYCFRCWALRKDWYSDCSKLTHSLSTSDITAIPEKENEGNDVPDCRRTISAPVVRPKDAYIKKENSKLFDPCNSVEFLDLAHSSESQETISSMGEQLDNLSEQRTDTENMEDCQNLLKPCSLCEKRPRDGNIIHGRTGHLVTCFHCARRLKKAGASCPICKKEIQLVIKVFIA
Target sequence (Q00987 whole entry, looked up): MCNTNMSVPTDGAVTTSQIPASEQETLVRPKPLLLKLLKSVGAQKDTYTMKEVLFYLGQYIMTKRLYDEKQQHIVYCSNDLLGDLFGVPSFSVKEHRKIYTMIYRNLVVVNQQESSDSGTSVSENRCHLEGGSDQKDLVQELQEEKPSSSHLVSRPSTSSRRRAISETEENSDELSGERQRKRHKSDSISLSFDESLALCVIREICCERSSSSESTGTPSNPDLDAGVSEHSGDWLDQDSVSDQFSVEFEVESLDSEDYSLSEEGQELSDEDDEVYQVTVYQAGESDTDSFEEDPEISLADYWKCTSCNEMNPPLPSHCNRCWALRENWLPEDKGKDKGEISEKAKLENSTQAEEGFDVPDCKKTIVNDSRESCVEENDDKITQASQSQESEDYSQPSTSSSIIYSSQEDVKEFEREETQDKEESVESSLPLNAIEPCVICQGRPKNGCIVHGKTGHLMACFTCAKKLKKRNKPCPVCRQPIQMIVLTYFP
HIF-2a inh conf – confirmation of HIF-2a inhibitors. 786-0 RCC cells, HIF-2a luciferase reporter luminescence, overnight. 1,800 compounds, 56% hits. shares compounds with HIF-2a block. inhibition, % at 18.8 µM;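 active means mean inhibition across four replicates of at least 40 percent at the single tested concentration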
HIF-1a cs – HIF-1a inhibition counter-screen for HIF-2a hits | MiaPaCa-2 HIF-1a luciferase reporter, desferoxamine, overnight | 1,800 compounds, 72% hits | shares compounds with HIF-2a block | AID 651589 | inhibition, % at 18.8 µM;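 active means mean inhibition of the reporter signal across four replicates at the single tested dose of 50% or more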
Each line names hits and unclear results; the compound was inactive in the other large screens (follow-up assays come after a bar, where shown).

COC(=O)c1cc(S(=O)(=O)NCCc2ccc(C)cc2)c[nH]1	none
NC(=O)C(C(=O)/C=C/c1ccc(Cl)cc1)=C1SCCS1	Peg3 promoter 61.3, TWEAK-Fn14 inh 51.3 | Mdm2-MdmX confirm 102.0
Cc1ccc(S(=O)(=O)N(C)C[C@@H]2Oc3ncc(Br)cc3C(=O)N([C@H](C)CO)C[C@@H]2C)cc1	none
C[C@@]12C(=O)OC(=O)[C@]1(C)C1CCC2O1	Peg3 promoter 84.5, TWEAK-Fn14 inh 98.3, CF NFkB inh 83.8, TROY signal inh 65.6, HIF-2a block 78.6 | Mdm2-MdmX confirm 100.0
Cc1ccc(-n2c(O)c(C=Nc3ccccc3-c3n[nH]c(=S)[nH]c3=O)c3ccccc3c2=O)c(C)c1	HIF-2a block 43.1 | HIF-2a inh conf inactive | HIF-1a cs 85.0
O=C(CCCN1C(=O)/C(=C/c2ccccc2)SC1=S)Nc1cccc(O)c1	Peg3 promoter 78, HIF-2a block 73 | Mdm2-MdmX confirm 103
COc1ccc2c(c1)CN(C)S(=O)(=O)c1ccccc1-2	none
Cc1ccc(S(=O)(=O)CCC(=O)OCC(=O)NC(=O)c2ccccc2)cc1	none
CCNC(=O)c1cccc(NC(=O)c2cc(C3CC3)nc3c2cnn3C(C)C)c1	none
O=C(CSc1nnc(NC2CC2)s1)NN1C(=O)NC2(CCCCC2)C1=O	none
Cc1cc(=O)oc2cc(OC(=O)c3nn(C(C)C)c(=O)c4ccccc34)ccc12	none
O=S(=O)(/C(=C\c1ccc(C(F)(F)F)cc1)c1nc2ccccc2[nH]1)c1ccccc1	KKLEB tox -67.6, Peg3 promoter 104.8, TWEAK-Fn14 inh 99.8, CF NFkB inh 86.0, TROY signal inh 53.6, HIF-2a block 84.5 | HIF-2a inh conf 97.6 | HIF-1a cs 107.4
O=C1/C(=C/c2cccs2)SC(=S)N1c1cccc(O)c1	none
CCC1(C)Cc2c(sc3nnn(CC(=O)Nc4ccc(C)cc4)c(=O)c23)CO1 (centres undefined)	none
CCN1CCc2nc3ccccc3c(C(=O)Nc3ccc(NC(C)=O)cc3)c2C1	none
CC1CCN(Cc2c(C(=O)N/N=C/c3cc(Br)ccc3O)nnn2-c2nonc2N)CC1	Peg3 promoter 73.8 | Mdm2-MdmX confirm 91.2
C=C1C(=O)C23CCC4C(C)(C(=O)OC)CCCC4(C)C2CCC1(O)C3 (centres undefined)	KKLEB tox -102.3, Peg3 promoter 101.1, TWEAK-Fn14 inh 98.2, CF NFkB inh 101.3, TROY signal inh 87.6, HIF-2a block 91.3 | HIF-2a inh conf 98.6 | HIF-1a cs 102.9
O=C(NCCC1=CCCCC1)c1ccc(Cl)c(S(=O)(=O)N2CCCCC2)c1	none
Fc1cccc(Cc2c(-c3cccc(Cl)c3)nc3c4ccccc4ccn23)c1	none
CCN1C/C(=C/c2ccc(OC)c(O)c2)C(=O)/C(=C/c2ccc(OC)c(O)c2)C1	none | Mdm2-MdmX confirm 53.0
Cc1ccc(-c2csc3ncnc(Sc4nnc(CN5CCCCCC5=O)o4)c23)cc1	Peg3 promoter 106.2, TWEAK-Fn14 inh 84.8, CF NFkB inh 93.3, HIF-2a block 94.3 | HIF-2a inh conf 99.5 | HIF-1a cs 103.5
Cc1nn(C)c(C)c1CN(C)C(=O)c1cnn2c1NC(c1ccccc1)CC2C(F)(F)F (centres undefined)	HIF-2a block 42.8 | HIF-2a inh conf inactive | HIF-1a cs inactive
CC(=O)Nc1ccc(OS(=O)(=O)c2c(C)cc(C)cc2C)cc1	HIF-2a block 50.2 | HIF-2a inh conf 55.5 | HIF-1a cs inactive
Cn1nnnc1Sc1ncnc2scc(-c3ccc([N+](=O)[O-])cc3)c12	KKLEB tox -63.2, Peg3 promoter 102.2, TWEAK-Fn14 inh 92.5, CF NFkB inh 71.4, TROY signal inh 54.1, HIF-2a block 91.6 | Mdm2-MdmX confirm 102.7 | HIF-2a inh conf 97.2 | HIF-1a cs 100.5
CCOC(=O)C1=C(C)NC2=C(C(=O)CC(c3cccs3)C2)C1c1cccs1 (centres undefined)	HIF-2a block 46.4 | HIF-2a inh conf 52.1 | HIF-1a cs 63.3
CC(=O)Nc1ccc(Nc2cc(C)nc3c(-c4ccccc4)cnn23)cc1	TWEAK-Fn14 inh 68, HIF-2a block 53 | HIF-2a inh conf 78 | HIF-1a cs 93
CC[C@@]1(C(=O)OC)N[C@H](CN(C)S(=O)(=O)c2ccc(-c3ccccc3)cc2)[C@@H]2C(=O)N(Cc3ccccc3)C(=O)[C@@H]21	none | Mdm2-MdmX confirm 90.0
COc1cccc(CNC(=O)C2CCCN(C(=O)c3ccc(Cl)cc3)C2)c1 (centres undefined)	none
Cn1nnnc1Sc1ncnc2scc(-c3ccc(Cl)cc3)c12	Peg3 promoter 94.7, TWEAK-Fn14 inh 75.2, TROY signal inh 63.9, HIF-2a block 85.5 | Mdm2-MdmX confirm 103.2 | HIF-2a inh conf 99.3 | HIF-1a cs 102.0
CCC(NC(=O)CN1CCN(C(=O)c2cccs2)CC1)c1ccc(C)cc1 (centres undefined)	none
Cc1cc(N2CCCCC2)nc(NCc2ccccc2)n1	HIF-2a block 47.3 | HIF-2a inh conf inactive | HIF-1a cs 60.3
Cn1nnnc1Sc1ncnc2scc(-c3cccc(Br)c3)c12	KKLEB tox -52.5, Peg3 promoter 94.0, TWEAK-Fn14 inh 98.9, CF NFkB inh 79.5, TROY signal inh 67.0, HIF-2a block 82.2 | Mdm2-MdmX confirm 103.0 | HIF-2a inh conf 97.3 | HIF-1a cs 102.4
Cc1ccc(-c2csc(NC(=O)c3ccccc3F)c2C(=O)O)cc1	none
Cc1ccoc1C(=O)Nc1ccc(CC(=O)O)cc1	TWEAK-Fn14 inh 76, HIF-2a block 88 | HIF-2a inh conf 94 | HIF-1a cs 51
COCCCN(C(=O)CCOc1ccc(C)cc1)c1c(N)n(Cc2ccccc2)c(=O)[nH]c1=O	none
CC(=NNC(=S)N1CCN(c2ccccn2)CC1)c1ccccn1	none
CC(C)n1c(SCC(=O)Nc2nc3ccccc3s2)nc2c1c(=O)n(C)c(=O)n2C	none
COc1ccc(N=C2NN=C(c3ccc4c(c3)OCCO4)CS2)cc1	none
CC(C)CC(=O)NC(c1cccs1)c1ccc2cccnc2c1O (centres undefined)	none
S=C1SCN(Cc2cccnc2)CN1Cc1cccnc1	Peg3 promoter 67.0 | Mdm2-MdmX confirm 98.2
C#CC(=O)N(c1ccc(OC)cc1OC)C(C(=O)NC1CCCC1)c1cccs1 (centres undefined)	KKLEB tox -93, Peg3 promoter 101, CF NFkB inh 94, HIF-2a block 96 | Mdm2-MdmX confirm 102 | HIF-2a inh conf 99 | HIF-1a cs 106
O=C(CCN1C(=O)/C(=C/c2ccccc2)SC1=S)N1CCCCCC1	Peg3 promoter 105, HIF-2a block 67 | Mdm2-MdmX confirm 102
O=C(COc1ccccc1C(=O)Nc1ccccc1)c1ccc(Br)cc1	none
Cc1noc(C)c1COc1ccccc1C(=O)NCc1ccco1	none
COc1ccc(NC(=O)C(=O)NCC2CCCN2S(=O)(=O)c2ccc(C)cc2)cc1 (centres undefined)	CF NFkB inh 52.0, HIF-2a block 42.2 | HIF-2a inh conf inactive | HIF-1a cs inactive

Source: PubChem (Sanford-Burnham Center for Chemical Genomics)
